Assay results taken from the supplement of paper PMC7156485.
± gives the standard deviation of the averaged measurements.

Legend:
Conditions in all cases: concentration: 10 µM; 24 h
HCC1569 [1] = test: cell number relative to DMSO (% of DMSO); higher = more cells (less growth inhibition / toxicity)
In short: (§1)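 In 384-well plates holding 800 HCC1569 or TDF cells per well in RPMI with 10% FBS, compounds were tested at 10 µM for 24 h at 37 °C in triplicate. Fixation used 3.7% formaldehyde. Staining used a rabbit anti-H1.0 antibody with an AlexaFluor 647 secondary, plus DAPI. Each value, H1.0 nuclear intensity or cell number, is a median of replicates shown as percent of the plate control, and HCC1569 values were smoothed for positional effects.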

TDF [2] = test: as above
In short: as §1

TDF [3] = test: H1.0 immunofluorescence intensity relative to DMSO (% of DMSO); higher = stronger H1.0 induction, active = 120 or more
In short: as §1

HCC1569 [4] = test: H1.0 immunofluorescence intensity relative to DMSO (% of DMSO); higher = stronger H1.0 induction, active = 140 or more
In short: as §1
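Wherever H1.0 immunofluorescence intensity relative to DMSO is given: TDF is a line of transformed human dermal fibroblasts of mesenchymal origin.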
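Wherever cell number relative to DMSO is given: TDF denotes transformed human dermal fibroblasts of mesenchymal origin.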

Row | Structure (SMILES) | cell number (HCC1569 [1]) | cell number (TDF [2]) | H1.0 immunofluorescence intensity (TDF [3]) | H1.0 immunofluorescence intensity (HCC1569 [4])
1 | CN1CCCC1c1cccnc1 (single isomer, unassigned; (-)) [(-)-Nicotine] | 99.2 | 114 | 94.2 (inactive) | 80 (inactive)
2 | CN1C(C)(C)CCCC1(C)C.O=C(O)C(O)C(O)C(=O)O [Pempidine tartrate] | 105 | 94.9 | 99.5 (inactive) | 99.4 (inactive)
3 | COc1ccc(C=CC(=O)Nc2ccccc2C(=O)O)cc1OC [Tranilast] | 99.2 ± 2.1 | 103 ± 4.7 | 92.9 (inactive) | 102 (inactive)
4 | Cc1nccn1CC1CCc2c(c3ccccc3n2C)C1=O (stereo not given) [Ondansetron] | 103 | 104 | 95.4 (inactive) | 118 (inactive)
5 | Cn1cnc2c1c(=O)[nH]c(=O)n2C [Theobromine] | 104 ± 3 | 99 ± 6.1 | 96.4 (inactive) | 95.9 (inactive)
6 | Cc1ccc(Cl)c(Nc2ccccc2C(=O)[O-])c1Cl.[Na+] [Meclofenamic acid sodium] | 106 | 106 | 90.8 (inactive) | 101 (inactive)
7 | COc1cc(NC(C)CCCN)c2ncccc2c1 (stereo not given) [Primaquine] | 102 | 104 | 96.2 (inactive) | 113 (inactive)
8 | COc1cccc(OC)c1OCCNCC1COc2ccccc2O1.Cl (stereo not given) [WB-4101 hydrochloride] | 102 | 101 | 93.7 (inactive) | 93.3 (inactive)
9 | CCCCC(=O)O[C@]1(C(=O)CO)[C@@H](C)C[C@H]2[C@@H]3CCC4=CC(=O)C=C[C@]4(C)[C@@]3(F)[C@@H](O)C[C@@]21C | 96.4 | 106 | 87.6 (inactive) | 103 (inactive)
10 | CNCCC(Oc1ccc(C(F)(F)F)cc1)c1ccccc1.Cl (stereo not given) [Fluoxetine hydrochloride] | 93.1 | 85.7 | 108 (inactive) | 122 (inactive)
11 | CC1(C)CC(NC(=O)C(=O)Nc2ccc(Cl)cc2)CC(C)(C)N1 | 104 | 107 | 91 (inactive) | 99.1 (inactive)
12 | Nc1nc(OCc2cc(Br)cs2)c2[nH]cnc2n1 [6-[(4-bromo-2-thienyl)methoxy]-1H-purin-2-amine] | 101 | 107 | 97.7 (inactive) | 113 (inactive)
13 | O=C(O)COC(=O)Cc1ccccc1Nc1c(Cl)cccc1Cl [Aceclofenac] | 104 | 101 | 95.3 (inactive) | 103 (inactive)
14 | CCCC(=O)Oc1ccc2[nH]c(C(=O)c3cc4ccccc4[nH]3)cc2c1 [PDGF Receptor Tyrosine Kinase Inhibitor II] | 86.9 | 92.3 | 87.9 (inactive) | 165 (active)
15 | O=c1ccn(C2OC(COP(=O)([O-])OP(=O)([O-])O)C(O)C2O)c(=O)[nH]1.[Na+].[Na+] (stereo not given) [Uridine 5'-diphosphate sodium] | 105 | 106 | 95.6 (inactive) | 98.7 (inactive)
16 | Br.CN1C2CCC1CC(OC(=O)C(O)c1ccccc1)C2 (racemic) [DL-Homatropine hydrobromide] | 106 | 109 | 91.5 (inactive) | 85.8 (inactive)
17 | CCCCCC(O)C=CC=CC=CC(O)CC=CCCCC(=O)O (stereo not given) | 101 | 100 | 94.8 (inactive) | 107 (inactive)
18 | Cc1nc2sccn2c(=O)c1CCN1CCC(=C(c2ccc(F)cc2)c2ccc(F)cc2)CC1 [Ritanserin] | 101 | 111 | 88.8 (inactive) | 105 (inactive)
19 | COc1cc(O)c2c(=O)c(O)c(-c3ccc(O)c(O)c3)oc2c1 [Rhamnetine] | 91.7 | 89.5 | 93 (inactive) | 130 (inactive)
20 | CCCCCOC(=O)Nc1nc(=O)n(C2OC(C)C(O)C2O)cc1F (stereo not given) [Capecitabine] | 102 | 98.9 | 101 (inactive) | 95.7 (inactive)

Row | Structure (SMILES) | cell number (HCC1569 [1]) | cell number (TDF [2]) | H1.0 immunofluorescence intensity (TDF [3]) | H1.0 immunofluorescence intensity (HCC1569 [4])
21 | Cc1cc2c(s1)=Nc1ccccc1NC=2N1CCN(C)CC1 [Olanzapine] | 106 | 99.4 | 92.2 (inactive) | 95.6 (inactive)
22 | O=C(Nc1cccc(Nc2cc(Nc3cccc(C(F)(F)F)c3)ncn2)c1)C1CC1 [EGFR Inhibitor] | 54.7 | 8.22 | 178 (active) | 186 (active)
23 | Cc1c(Cl)cccc1Nc1ccccc1C(=O)O [Tolfenamic acid] | 105 | 105 | 104 (inactive) | 95 (inactive)
24 | Cn1cc(C2=C(c3cn(CCCSC(=N)N)c4ccccc34)C(=O)NC2=O)c2ccccc21 | 53.9 | 21.3 | 113 (inactive) | 238 (active)
25 | C[C@H]1CN(C[C@H](Cc2ccccc2)C(=O)NCC(=O)O)CC[C@@]1(C)c1cccc(O)c1 | 94.4 | 102 | 88.5 (inactive) | 107 (inactive)
26 | CC1(C)CC(=O)C2=C(C1)NC(=S)NC2c1cccc(O)c1 (stereo not given) | 70.7 | 9.81 | 152 (active) | 118 (inactive)
27 | NC1CCN(O)C1=O (racemic) | 101 | 104 | 84.3 (inactive) | 82.9 (inactive)
28 | CC(COc1ccccc1)N(CCCl)Cc1ccccc1.Cl (stereo not given) [Phenoxybenzamine hydrochloride] | 71.6 | 69.5 | 105 (inactive) | 107 (inactive)
29 | CCCn1c(=O)c2[nH]c(-c3ccc(OCC(=O)NCCN)cc3)nc2n(CCC)c1=O [Xanthine amine congener] | 97.6 | 104 | 98 (inactive) | 110 (inactive)
30 | CCN(CC)Cc1ccc(C(=O)N(CCc2ccccc2OC)[C@@H]2CCNC2)cc1.Cl.Cl | 98.5 | 95.9 | 100 (inactive) | 115 (inactive)
31 | CC1c2cccc(O)c2C(O)=C2C(=O)C3(O)C(O)=C(C(N)=O)C(=O)C(N(C)C)C3C(O)C21.Cl (stereo not given) [Doxycycline hydrochloride] | 96.5 | 107 | 96.9 (inactive) | 105 (inactive)
32 | COc1cc2ncnc(Sc3nnc(C)s3)c2cc1OC | 63.3 | 67.7 | 108 (inactive) | 160 (active)
33 | CCN(CC)CCCCN1c2ccccc2Oc2ccc(Cl)cc21.Cl [Akt Inhibitor X] | 83 | 87.1 | 108 (inactive) | 150 (active)
34 | CN(C)CCCN1c2ccccc2Sc2ccc(Cl)cc21.Cl [Chlorpromazine hydrochloride] | 88.5 | 64.4 | 135 (active) | 144 (active)
35 | Cl.O=C(c1ccc(OCCN2CCCCC2)cc1)c1c(-c2ccc(O)cc2)sc2cc(O)ccc12 [Raloxifene hydrochloride] | 90.1 | 100 | 109 (inactive) | 121 (inactive)
36 | CC1CN(c2c(F)c(N)c3c(=O)c(C(=O)O)cn(C4CC4)c3c2F)CC(C)N1 (stereo not given) [Sparfloxacin] | 104 | 103 | 95.6 (inactive) | 106 (inactive)
37 | CCC(C)C(=O)OC1CCC=C2C=CC(C)C(CCC3CC(O)CC(=O)O3)C21 (stereo not given) [Mevastatin] | 100.8 ± 0.37 | 87.1 ± 6.8 | 123 (active) | 95 (inactive)
38 | COc1ccc(Br)cc1S(=O)(=O)NC(=O)/C=C/c1ccccc1Cc1ccc2ccccc2c1 | 98.1 | 103 | 90.2 (inactive) | 103 (inactive)
39 | Cc1c2oc3c(C)ccc(C(=O)NC4C(=O)NC(C(C)C)C(=O)N5CCCC5C(=O)N(C)CC(=O)N(C)C(C(C)C)C(=O)OC4C)c3nc-2c(C(=O)NC2C(=O)NC(C(C)C)C(=O)N3CCCC3C(=O)N(C)CC(=O)N(C)C(C(C)C)C(=O)OC2C)c(N)c1=O (stereo not given) [Actinomycin D] | 46.2 | 16.9 | 179 (active) | 175 (active)
40 | OC1C=C2CCN3Cc4cc5c(cc4C(C1O)C23)OCO5 (stereo not given) [Lycorine] | 67.4 | 53.3 | 120 (inactive) | 180 (active)
